Consider nine compounds from PubChem BioAssay (NCI).

This is part of a sample that, as a whole, favours compounds with a hit. Of some 79,000 tested, about 15% had one in any assay. Values without a mark were called inactive. Calls of active or inactive are those of the source. No stated cut-off is given here; in the data, active means growth inhibition above about 70%; inactive means the rest.

Test [1] in a line: NCI Yeast Anticancer Drug Screen. Data for the rad50 strain (AID 155).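 Further: 0% = growth of vehicle-only cultures of the same strain.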 As to conditions: S. cerevisiae rad50 strain growth inhibition, hits give high values. The essentials:
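Growth of the mutant yeast was measured after compound exposure and referenced to vehicle-treated cultures.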

The nature of test [2]: NCI Yeast Anticancer Drug Screen. Data for the mec2-1 strain (AID 157). As to conditions: S. cerevisiae mec2-1 strain, hits give high values. A digest of the protocol:
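Yeast mec2-1 mutant treated with compound. Readout: growth inhibition vs vehicle controls.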

A short description of test [3]: NCI Yeast Anticancer Drug Screen. Data for the sgs1 mgt1 strain (AID 161).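 Further: 0% = growth of cultures given vehicle only.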 To be noted: S. cerevisiae sgs1 mgt1 strain, hits give high values. A digest of the protocol: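 Test agents were incubated with a DNA-repair-mutant yeast strain. Growth was then read and compared against vehicle-treated controls.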
Test [4] can be described thus: NCI Yeast Anticancer Drug Screen. Data for the cln2 rad14 strain (AID 165).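 Further: 0% = growth equal to vehicle treated cultures.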 To be noted: S. cerevisiae cln2 rad14 strain, hits give high values. The essentials:
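cln2 rad14 yeast strain; compound exposure; growth inhibition read vs vehicle controls.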

Test [5] is described as follows: NCI Yeast Anticancer Drug Screen. Data for the bub3 strain (AID 167). As to conditions: S. cerevisiae bub3 mutant strain, hits give high values. The essentials: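 Whole-cell yeast assay. The mutant strain was incubated with compounds, and growth inhibition was determined by comparison with vehicle-treated cells.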
A short description of test [6]: NCI Yeast Anticancer Drug Screen. Data for the mlh1 rad18 strain (AID 175). As to conditions: S. cerevisiae mlh1 rad18 strain growth inhibition, hits give high values. A digest of the protocol: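 Yeast w/ defined DNA-repair lesions; compound exposure; growth vs vehicle controls → % inhibition.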
[7] abbreviates: at 5.0 µM (retest, dose inferred, filed as 0.5).
Where [8] appears, read: at 50.0 µM (retest, dose inferred, filed as 5.0).

Regarding `CCN(C(=O)c1ccccc1C)C(c1ccccc1)P(=O)(c1ccccc1)c1ccccc1` (configuration not stated), the growth inhibition in test [1] (setting [7]) is 61%; in test [1] (setting [8]) it was 99% (active); in test [1] (at 50.0 µM), 78.6% (active); in test [2] (setting [7]) it was 67%; in test [2] (setting [8]) it was 98% (active); in test [2] (at 50.0 µM), 86.3% (active). The growth inhibition in test [3] (setting [7]) is 28%; in test [3] (setting [8]) it was 98% (active); in test [3] (at 50.0 µM) it was 87.7% (active); in test [4] (setting [7]) it was 54%; in test [4] (setting [8]) it was 98% (active); in test [4] (at 50.0 µM), 53.8%. Also, the growth inhibition in test [5] (setting [7]) is 61%; in test [5] (setting [8]), 96% (active); in test [5] (at 50.0 µM) it was 87.2% (active); in test [6] (setting [7]), 61%; in test [6] (setting [8]), 99% (active); in test [6] (at 50.0 µM), 84.7% (active).

For the compound `CCCCCCCCCCCCCCCCCC[N+](C)(C)Cc1ccc(C[N+](C)(C)CCCCCCCCCCCCCCCCCC)cc1`, the growth inhibition in test [1] (setting [7]) was -5%; in test [1] (setting [8]), 22%; in test [1] (at 50.0 µM), 1.5%; in test [2] (setting [7]) it was -3%; in test [2] (setting [8]), 7%; in test [2] (at 50.0 µM), 35.3%. The growth inhibition in test [3] (setting [7]) is 5%; in test [3] (setting [8]), 51%; in test [3] (at 50.0 µM), 71.3% (active); in test [4] (setting [7]), -2%; in test [4] (setting [8]) it was -9%; in test [4] (at 50.0 µM) it was 44.9%. Also, the growth inhibition in test [5] (setting [7]) is -4%; in test [5] (setting [8]), 11%; in test [5] (at 50.0 µM) it was 5.05%; in test [6] (setting [7]) it was -3%; in test [6] (setting [8]), 26%; in test [6] (at 50.0 µM) it was 8.2%.

As to `CC1=C(C(=O)OCCO[N+](=O)[O-])C(c2ccccc2[N+](=O)[O-])C(C(=O)OC(C)C)=C(C)N1` (configuration not stated), the growth inhibition in test [1] (setting [7]) was 11%; in test [1] (setting [8]), 97% (active); in test [1] (at 50.0 µM) it was 83.5% (active); in test [2] (setting [7]), 22%; in test [2] (setting [8]), 97% (active); in test [2] (at 50.0 µM), 87.7% (active). In addition, the growth inhibition is -2% in test [3] (setting [7]); 97% (active) in test [3] (setting [8]); 90.3% (active) in test [3] (at 50.0 µM); 10% in test [4] (setting [7]); 92% (active) in test [4] (setting [8]); 86.9% (active) in test [4] (at 50.0 µM). The growth inhibition in test [5] (setting [7]) is -3%; in test [5] (setting [8]), 97% (active); in test [5] (at 50.0 µM), 89.6% (active); in test [6] (setting [7]) it was 19%; in test [6] (setting [8]), 97% (active); in test [6] (at 50.0 µM) it was 85.5% (active).

As to `Cc1ccccc1C(CC(=O)O)C(C)c1ccccc1` (configuration not stated), the growth inhibition in test [1] (setting [7]) is 14%; in test [1] (setting [8]), 53%; in test [1] (at 50.0 µM), 20.5%; in test [2] (setting [7]), 18%; in test [2] (setting [8]) it was 53%; in test [2] (at 50.0 µM), 88.8% (active). For the same compound, the growth inhibition in test [3] (setting [7]) is 9%; in test [3] (setting [8]) it was 66%; in test [3] (at 50.0 µM) it was 77.9% (active); in test [4] (setting [7]), 13%; in test [4] (setting [8]) it was 60%; in test [4] (at 50.0 µM), 73.2% (active). The growth inhibition is 32% in test [5] (setting [7]); 80% (active) in test [5] (setting [8]); 97.2% (active) in test [5] (at 50.0 µM); 12% in test [6] (setting [7]); 45% in test [6] (setting [8]); 86.2% (active) in test [6] (at 50.0 µM).

In the case of `O=C(NN=C1CCCCC1)c1ccc([N+](=O)[O-])cc1`, the growth inhibition in test [1] (setting [7]) is -1%; in test [1] (setting [8]), -7%; in test [1] (at 50.0 µM) it was -0.5%; in test [2] (setting [7]), -17%; in test [2] (setting [8]), -11%; in test [2] (at 50.0 µM) it was 0.2%. For the same compound, the growth inhibition was 13% in test [3] (setting [7]); 9% in test [3] (setting [8]); 10.6% in test [3] (at 50.0 µM); -1% in test [4] (setting [7]); 10% in test [4] (setting [8]); 37.5% in test [4] (at 50.0 µM). Besides, the growth inhibition in test [5] (setting [7]) was 19%; in test [5] (setting [8]) it was 24%; in test [5] (at 50.0 µM), -2.95%; in test [6] (setting [7]), 4%; in test [6] (setting [8]), 7%; in test [6] (at 50.0 µM) it was 20.2%.

Turning to `CCOP(=O)(OCC)/C(C#N)=C/c1ccc(C(F)(F)F)cc1`, the growth inhibition was 20% in test [1] (setting [7]); 90% (active) in test [1] (setting [8]); 89.5% (active) in test [1] (at 50.0 µM); -16% in test [2] (setting [7]); 94% (active) in test [2] (setting [8]); 91.7% (active) in test [2] (at 50.0 µM). Also, the growth inhibition in test [3] (setting [7]) was 4%; in test [3] (setting [8]), 93% (active); in test [3] (at 50.0 µM), 90.9% (active); in test [4] (setting [7]) it was 12%; in test [4] (setting [8]), 95% (active); in test [4] (at 50.0 µM), 89.4% (active). In addition, the growth inhibition in test [5] (setting [7]) was 28%; in test [5] (setting [8]), 97% (active); in test [5] (at 50.0 µM), 89.4% (active); in test [6] (setting [7]) it was 3%; in test [6] (setting [8]), 90% (active); in test [6] (at 50.0 µM) it was 86.8% (active).

Consider `COc1ccc(/C=N/Nc2cc(C)nc3cc4c(cc23)OCO4)c2ccccc12`, for which the growth inhibition in test [1] (setting [7]) is 20%; in test [1] (setting [8]) it was 88% (active); in test [1] (at 50.0 µM), 82.6% (active); in test [2] (setting [7]), 6%; in test [2] (setting [8]), 81% (active); in test [2] (at 50.0 µM), 85.8% (active). Also, the growth inhibition in test [3] (setting [7]) was 22%; in test [3] (setting [8]) it was 91% (active); in test [3] (at 50.0 µM), 86% (active); in test [4] (setting [7]), 0%; in test [4] (setting [8]), 24%; in test [4] (at 50.0 µM), 57.6%. Also, the growth inhibition in test [5] (setting [7]) is 8%; in test [5] (setting [8]) it was 37%; in test [5] (at 50.0 µM), 97.9% (active); in test [6] (setting [7]), 12%; in test [6] (setting [8]), 82% (active); in test [6] (at 50.0 µM), 94.8% (active).

For the compound `CCCCCC(O)C(C)CO` (configuration not stated), the growth inhibition in test [1] (setting [7]) is 1%; in test [1] (setting [8]) it was -3%; in test [1] (at 50.0 µM), 12.8%; in test [2] (setting [7]), -2%; in test [2] (setting [8]), -3%; in test [2] (at 50.0 µM), -7.6%. The growth inhibition in test [3] (setting [7]) is -2%; in test [3] (setting [8]), -4%; in test [3] (at 50.0 µM), -4.2%; in test [4] (setting [7]) it was -7%; in test [4] (setting [8]), -4%; in test [4] (at 50.0 µM), 42.9%. For the same compound, the growth inhibition in test [5] (setting [7]) was 0%; in test [5] (setting [8]) it was -1%; in test [5] (at 50.0 µM), 0.9%; in test [6] (setting [7]), -1%; in test [6] (setting [8]) it was -1%; in test [6] (at 50.0 µM), 14.4%.

Regarding `Nc1nnc2nc(CC(=O)c3ccc([N+](=O)[O-])cc3)c(CC(=O)c3ccc([N+](=O)[O-])cc3)nn12`, the growth inhibition in test [1] (setting [7]) was 6%; in test [1] (setting [8]), -3%; in test [1] (at 50.0 µM), 3.7%; in test [2] (setting [7]), 15%; in test [2] (setting [8]), 15%; in test [2] (at 50.0 µM), 19.2%. Further, the growth inhibition in test [3] (setting [7]) was 6%; in test [3] (setting [8]), 2%; in test [3] (at 50.0 µM) it was 11.8%; in test [4] (setting [7]), 4%; in test [4] (setting [8]), 4%; in test [4] (at 50.0 µM) it was 43.1%. The growth inhibition in test [5] (setting [7]) was 6%; in test [5] (setting [8]), 1%; in test [5] (at 50.0 µM), 0.8%; in test [6] (setting [7]), 4%; in test [6] (setting [8]), 26%; in test [6] (at 50.0 µM), 3.05%.
